Out of some 340,000 compounds screened, about 6,400 (1.9%) were called active. Inconclusive results (about 4%) are left out. The full list was thinned out, with actives kept by preference. Unmarked numbers belong to inactive results. Calls come from the whole dose curve; as a rule, active = well fitted falling curve with a large enough effect; inconclusive = small, poorly fitted or top-dose-only effect; inactive = no such curve, though single readings can be large or run the other way.
Biological target: ATP-dependent Clp protease proteolytic subunit (Bacillus subtilis (strain 168)) (UniProt P80244)
Assay: qHTS Assay for Activators of ClpP; note: the source files actives as falling curves though it sought activators and does not explain the sign; nearly all actives have a fitted effect of over 65% in size
Conditions: purified B. subtilis ClpP, FRET peptide cleavage, 20 min; series mostly up to 57.5 µM; activity change, negative = active: at the top concentration
Description: The Clp protease proteolytic subunit (ClpP) is the core unit of the Clp complex belonging to the peptidase family S14 that hydrolyzes protein into small peptides in the presence of ATP and magnesium. It is ubiquitously expressed and is the major protease in bacteria. […] Unlike common antibiotics that simply interfere with the essential enzyme activity, ADEP binding activates the ClpP core in the absence of the regulatory Clp-ATPases leading to uncontrolled proteolysis and eventually cell death. Activators binding to the docking site on ClpP can also block formation of the ClpXP and ClpA/C-P holoenzyme complexes interfering with the normal biological functions of ClpP and thus have the potential to become new anti-microbials.
To identify activators of ClpP, a FRET based quenching reversal assay was developed using a purified B. subtilis ClpP and a decapeptide substrate (FRET-FV). The FRET-FV is tagged with a fluorescent molecule amino benzoic acid (donor) at the N-terminus and a nitrotyrosine quencher (acceptor) at the C-terminus. FRET-FV cleaves upon activation of ClpP with ADEP treatement and reverses the quenching effect of the nitrotyrosine causing an increase in fluorescence emission signal at 430nm. This assay was used to screen the Molecular Libraries Small Molecule Repository (MLSMR).
NIH Molecular Libraries Probe Production Centers Network [MLPCN]
NIH Chemical Genomics Center [NCGC]
Assay Submitter (PI): Michael Maurizi, National Cancer Institute
Two and a half microL/well of purified enzyme solution (final concentrations 10 microg/mL B. subtilis ClpP in 100 mM Tris/HCl pH8, 100 mM KCl, 0.05% low protease BSA, 2.5% glycerol, 0.01% Tween-20 buffer) was dispensed into 1536-well assay plates (Greiner, black solid, medium-binding plates) with Aurora Discovery BioRAPTR Flying Reagent Dispenser (FRD, Beckton-Dickenson). Compound solution (23 nL) was transferred to the assay plate using Kalypsys pin tool equipped with a 1536-pin tool. […] FRET signals at time 0 and after 20 min room temperature incubation were obtained using the PerkinElmer Envision plate reader with 320nm excitation and 430nm emission filters. Delta FRET value (Time 20 - Time 0) was calculated and normalized to the delta FRET value of positive control ADEP (5.8 microM final concentration) and negative control DMSO and no enzyme wells.

Sequence of ATP-dependent Clp protease proteolytic subunit (Bacillus subtilis (strain 168)) (P80244 whole entry, looked up): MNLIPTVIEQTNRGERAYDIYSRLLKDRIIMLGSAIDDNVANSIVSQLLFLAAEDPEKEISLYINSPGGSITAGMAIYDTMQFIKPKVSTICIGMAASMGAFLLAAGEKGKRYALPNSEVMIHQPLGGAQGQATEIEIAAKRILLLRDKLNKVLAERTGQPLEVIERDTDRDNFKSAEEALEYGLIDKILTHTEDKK

Compound	activity change, negative = active [%]	Potency
CN(C)CCNC(=O)c1ccc(-c2cn3c(-c4ccc(Oc5ccccc5)cc4)cnc3cn2)cc1	5.02	
Cc1ccc(CN(C(=O)c2ccccc2[N+](=O)[O-])c2ccccn2)cc1	0.425	
O=C1NCC(c2ccccc2)(c2ccccc2)C(=O)N1	-1.81	
COc1ccc(-c2ccc(CN3C(CC(C)C)C(=O)N(Cc4cn(CC5CCCCC5)nn4)CCS3(=O)=O)cc2)cn1 (stereo unspecified)	-8.24	
CC(C)Nc1nc(NCCOc2ccccc2Cl)c2sccc2n1	-4.76	
COc1cccc(CNC(=O)[C@@H]2CCCN2C(=O)[C@@H]2CCCN2C(=O)c2ccccc2)c1	-3.48	
CCOC(=O)c1ccc(NC(=O)c2cc(=O)[nH]c3ccccc23)cc1	-7.27	
CCc1nc(Nc2ccc3nccnc3c2)c2oc3ccccc3c2n1		28.2 µM (active)
CN1CN(C)c2ccc([N+](=O)[O-])c3cccc1c23		15.8 µM (active)
COc1ccc(NC(=O)C2Cc3c(-c4cccc(NC(C)=O)c4)ccnc3O2)cc1OC (stereo unspecified)	-10.8	
FC(F)(F)c1ccccc1Cc1c(-c2ccccc2)nc2c3ccccc3ccn12		22.4 µM (active)
CC1(C(=O)Nc2ccc3c(c2)OCCO3)CN(S(C)(=O)=O)CC(=O)N1Cc1cccc(F)c1 (stereo unspecified)	-3.71	
COc1ccccc1-c1sc2ccccc2c1-c1ccc(C(C)=O)cc1		28.2 µM (active)
CN(Cc1cn(Cc2ccc(C(F)(F)F)cc2)nn1)C1CN(Cc2cn(Cc3ccc(C(F)(F)F)cc3)nn2)S(=O)(=O)C1 (stereo unspecified)	2.25	
O=C(Cn1nc(C(F)(F)F)c2c1CCC2)NCc1ccc(F)cc1	-1.32	
COc1ccc(-c2nc(SCC(=O)N3CCCCC3C)n[nH]2)cc1 (stereo unspecified)	-1.11	
OC(Cc1ccc2ccccc2n1)c1ccc(Cl)c(Cl)c1 (stereo unspecified)	-2.58	
O=c1[nH]c2ccccc2n1C1CCN(CCOc2ccccc2)CC1	1.5	
NC(=O)C1CCN(C(=O)COc2ccc3c4c(c(=O)oc3c2)CCC4)CC1	4.67	
O=C(CSCc1cccs1)N1CCCC1	0.795	
O=C(Nc1ccc2c(c1)OCCO2)C1CCCC1	2.15	
CCSC1(SCC)N=C(N)C2(C#N)C(c3ccccc3)NC(C)=CC12C#N (stereo unspecified)		15.8 µM (active)
O=C1NCC(Nc2ccccc2)C(=O)N1 (stereo unspecified)		12.6 µM (active)
CC1(C(=O)Nc2cccnc2)Cc2c(-c3ccccc3)ccnc2O1 (stereo unspecified)	-10.8	
O=C1c2ccccc2C(=O)N1c1cccc2ccccc12		7.94 µM (active)
Cc1ccc(CN(Cc2cccnc2)C(=S)Nc2cccc(Cl)c2C)cc1	-1.41	

Compound	activity change, negative = active [%]	Potency
CC(CCc1ccccc1)NC(=O)c1cnc(Cl)c(Cl)c1 (stereo unspecified)	-7.38	
CN(C(=N)N)c1ccc(/C=C2\C=Cc3ccccc32)cc1	0.827	
CC(C)C1CCN(C(=O)C2CCC(=O)N(C3CCCCCC3)C2)CC1 (stereo unspecified)	1.03	
CCN(CC)S(=O)(=O)c1ccc(NC(=O)CN(c2cccc(F)c2)S(C)(=O)=O)cc1	-3.47	
CCn1cc(/C=C(\NC(=O)c2ccc(C)cc2)C(=O)NCCN2CCOCC2)c2ccccc21	0.383	
Cc1nn(CC(=O)NCC2CCCO2)c(=O)c2cc3ccccc3n12 (stereo unspecified)	3.78	
COc1ccc(S(=O)(=O)NC(=O)C2(C)CCN2C(=O)COc2ccc(Cl)cc2)cc1 (stereo unspecified)	-0.2	
Cc1cc(OC(C)C(=O)NC2CC(C)(C)NC(C)(C)C2)c2c(C)cc(=O)oc2c1 (stereo unspecified)	3.98	
O=C(NCc1ccc(F)cc1)c1cc(C2CCCCN2C(=O)c2cccs2)on1 (stereo unspecified)	1.26	
O=C(COc1ccc2c3c(c(=O)oc2c1)CCC3)NC1CCCCC1		14.1 µM (active)
O=C(CSc1nnc(-c2ccco2)o1)NCC(=O)c1ccccc1	0.0274	
COc1ccc(C(=O)N2CCC(C(=O)Nc3ccc(C)cc3)CC2)cc1	0.262	
COCCCNc1ccn2nc(-c3ccc(CC(C)C)cc3)cc2n1	4.13	
Cc1ccnc(NC(=O)c2ccoc2C)c1	0.724	
COC(=O)C1(C(=O)OC)C[C@H](c2ccccc2)N(Cc2ccccc2OC)[C@@H]1c1ccccc1	-5.6	
CO[C@@H]1CN(C)C(=O)c2cc(NC(=O)Nc3cc(F)ccc3F)ccc2OC[C@H](C)N(C(=O)c2ccccn2)C[C@@H]1C	0.186	
CCOC(=O)C1CCCN(C(=O)c2cccc3ccccc23)CC1 (stereo unspecified)	0.267	
CCc1nc2c(OCCOc3ccc(F)cc3)cccn2c1N(C)C(=O)c1ccccc1F	0.272	
O=C(NCc1ccccn1)c1cnc2sccn2c1=O		28.2 µM (active)
CCn1c2ccccc2c2cc(NC(=O)COC(=O)c3ccccc3Br)ccc21	-3.15	
CCOC(=O)N1CCN(C(=O)c2ccc3nc4cc(Cl)ccc4c(=O)n3c2)CC1		3.55 µM (active)
CCOC(=O)C1=C(CCc2ccccc2)NC(=O)NC1c1ccc2ccccc2c1 (stereo unspecified)	0.198	
CCSc1nc(-c2ccc(OC)cc2)cc(-c2ccc(OC)cc2)c1C#N		22.4 µM (active)
COc1ccc(-c2csc(Nc3cccc(C)n3)n2)cc1OC	2.08	
CC1(Oc2ccc(Cl)cc2)CCN(Cc2csc3ccccc23)C1 (stereo unspecified)	-5.93	

From PubChem BioAssay AID651965 (National Center for Advancing Translational Sciences (NCATS), 2013)
